The source of these data is PubChem BioAssay (NCATS).

Unmarked numbers belong to inactive results. Records with an inconclusive call do not appear. The source made the active and inactive calls. Unless noted, the call rests on the fitted dose curve; in most records, active means well fitted curve in either direction with a large enough effect (not every such curve was filed as active); inconclusive means small, poorly fitted or top-dose-only effect, or another doubt; inactive means flat fitted curve, though single readings scatter.

In assay [1] the target is Lysosomal acid glucosylceramidase (Homo sapiens) (UniProt P04062). Put plainly: Glucocerebrosidase-p2 (AID 348; in the data active means potency below about 10 µM; further: potency means the concentration at half of the fitted maximal effect). Conditions: purified GBA, blue fluorogenic substrate, 40 min. In outline: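 Compounds titrated from 0.6 nM upwards against 0.2 nM enzyme in pH 5.9 citric acid/KH2PO4, taurocholate, tween-20; blue fluorogenic substrate 80 uM, 40 min room temperature, stopped and read Ex 365/Em 440 for AC50.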

Assay [2] is described as follows: AP1 Signaling Pathway (AID 357).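 Further: ME-180 reporter cells stimulated with EGF at its EC50 level; on the % scale 0 is the no-effect control and ±100 the full control effect.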 Conditions: ME-180 AP-1-bla reporter, EGF-induced, beta-lactamase ratio, 5 h; at 7.69 µM (top of the series) unless noted. In outline: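 In this screen, ME-180 cells in Opti-MEM with 0.5% dialyzed FBS received EC50 EGF and compound titrations for 5 h. AP-1 reporter beta-lactamase was detected via CCF4 ratio, giving AC50 for positive and negative modulators.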

For assay [3], the target named is Cytochrome P450 1A2 (Homo sapiens) (UniProt P05177). Put plainly: p450-cyp1a2 (AID 410; calls by dose curve; further: potency means the concentration at half of the fitted maximal effect;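 on activity change, negative = inhibition: -100% = full effect of reference inhibitor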). Conditions: recombinant CYP1A2, luciferin-ME demethylation, luminescence; series mostly up to 11.4 µM. In outline: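 Luminescent readout of luciferin formed from Luciferin-ME by human CYP1A2; data normalized against complete inhibition by 57 uM furafylline. Enzyme 20nM, substrate 100uM at Km, 100mM KPO4 buffer, 60 min reaction at room temperature.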

The nature of assay [4]: NFAT Signaling Pathway (AID 444).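 Further: carbachol stimulus at about its EC50 of 1 µM final; on the % scale 0 is the no-effect control and ±100 the full control effect.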 Particulars: Jurkat NFAT-bla M1, carbachol, beta-lactamase ratio, 5 h; at 7.69 µM (top of the series) unless noted. Put shortly: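 Jurkat cells carrying an NFAT-driven β-lactamase reporter and co-transfected muscarinic M1 receptor were treated with compound plus carbachol (1 uM final, an EC50 level) for 5 h at 37 °C. CCF4 loading followed for 1 h at RT; 460/530 nm ratio gave %activity.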

Assay [5] is described as follows: Stat Signaling Pathway (AID 446).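 Further: ME-180 cervical cancer cells given 40 pM IL-6 alongside compound; SIE-controlled beta-lactamase reporter measured as 460/530 nm FRET emission ratio; on the % scale 0 is the no-effect control and ±100 the full control effect.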 Particulars: ME-180 SIE beta-lactamase reporter, IL-6 stimulated, 5 h; at 7.69 µM (top of the series) unless noted. In outline: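 ME-180 SIE-bla cells; overnight plating; cpd + IL-6 40 pM, 5 h, 37 C; LiveBLAzer 2.5 h RT; 460/530 nm emission ratio. Normalized to 300 pM IL-6 and 125 nM JAK inhibitor controls.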
Assay [6] has as its target Glucocorticoid receptor (Homo sapiens) (UniProt P04150). Put plainly: GR-GFP Redistribution (AID 450;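 active means compounds whose dose series gives a full or clear partial fitted curve of increased nuclear translocation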; further: potency means the concentration at half of the fitted maximal effect). Conditions: U2OS GR-GFP nuclear translocation, laser cytometry, 2 h.
Assay [7] shares this target. Put plainly: GR-EFC Redistribution (AID 451; calls by dose curve; further: potency means the concentration at half of the fitted maximal effect). Particulars: CHO-K1 GR-EFC translocation, beta-gal luminescence, 2 h. In outline: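 CHO-K1 cells stably expressing nuclear-localized β-gal enzyme acceptor and GR fused C-terminally to the enzyme donor fragment; ligand-driven nuclear translocation restores β-gal by complementation. Compounds titrated up to 46 uM final, 2 h at 37 °C; luminescence read.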

In assay [8] the target is Mitogen-activated protein kinase 10 (Mus musculus) (UniProt Q61831). Kind of assay: JNK3 AlphaScreen Assay (AID 530).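 Further: kinase came from lysate of stimulated human HepG2 cells; signal reports phosphorylation of biotinylated GST-cJun 1-79 at Ser73 with 10 µM ATP; on the % scale 0 is the no-effect control and ±100 the full control effect.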 Conditions: JNK3 lysate, c-Jun phosphorylation; series mostly up to 11.4 µM. In outline:
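Inhibitors reduce antibody binding to phosphorylated biotin-cJun, lowering AlphaScreen luminescence. Lysates from HepG2 cells pre-activated by IL-1beta plus TNF-alpha supplied JNK3; compounds were titrated.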
For orientation: Bead proximity is the source of the signal in Alpha formats.

The target in assay [9] is 3',5'-cyclic-AMP phosphodiesterase 4B (Homo sapiens) (UniProt Q07343). Put plainly: qHTS Assay for Inhibitors of PDE-IV (AID 607; active means well fitted activation curve with a large enough effect in the main read-out, with a control signal flat, not every such curve was filed as active; further: % of control where 0% means no effect). Particulars: HEK293 ACTOne CNG channel cells, membrane potential fluorescence; series mostly up to 22.9 µM. In outline: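 ACTOne HEK293 cells carry a modified cAMP-gated CNG channel and express endogenous PDE4; plated 1000 cells/well, compounds up to 22.9 uM final. Membrane-potential dye fluorescence (ex 535/em 590) was read; parental cells received 10 uM forskolin + 100 uM RO 20-1724.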

The target of assay [10] is Cytochrome P450 3A4 (Homo sapiens) (UniProt P08684). Kind of assay: qHTS Assay for Activators of Cytochrome P450 3A4 (AID 885; active means well fitted curve in the direction sought with a large enough effect; an effect the other way counts as inactive or inconclusive; further: nearly all actives have a fitted effect of over 65% in size). Particulars: recombinant CYP3A4, Luciferin-PPXE luminescence, 60 min; series mostly up to 11.4 µM. In outline: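 20nM CYP3A4 + 25uM Luciferin-PPXE (=KM), 200mM KPO4; cpd 10 min RT; NADPH regen, 60 min RT; stop w/ detection buffer, 20 min; luminescence. Normalized to 57 uM ketoconazole.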
For orientation: qHTS replaces the single test concentration by a dilution series.

Assay [11] is described as follows: qHTS Assay for Identification of Small Molecule Agonists for Hypoxia Response Element Signaling Pathway (AID 914; active means well fitted activation curve with a large enough effect in the signal ratio, with a control signal flat, not every such curve was filed as active; the % refers to the signal ratio; further: % of control where 0% means no effect). Conditions: ME-180 (cervical carcinoma) HRE-bla reporter, beta-lactamase ratio, CoCl2, 17 h; activation: hits give high values. Put shortly:
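qHTS titration; ME-180 HRE-bla cells; EC50 CoCl2 co-treatment, 17 h at 37 degrees Celsius; CCF4 dye, ex 405nm, em 460nm and 530nm; %Activity from ratio; AC50.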

Assay [12] has as its target Cytochrome P450 2C19 (Homo sapiens) (UniProt P33261). Put plainly: qHTS Assay for Inhibitors and Substrates of Cytochrome P450 2C19 (AID 899; active means well fitted curve in the direction sought with a large enough effect; an effect the other way counts as inactive or inconclusive; further: nearly all actives have a fitted effect of over 60% in size; further: potency means the concentration at half of the fitted maximal effect). Conditions: recombinant CYP2C19, luciferin-H EGE luminescence; series mostly up to 11.4 µM. In outline:
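Human CYP2C19 (5nM) with Luciferin-H EGE at 10uM (its KM) in 50mM KPO4 was preincubated with compound for 10 min at 37C. NADPH regeneration started a 60 min 37C reaction. Luciferin was read by luminescence, normalized to 57uM ketoconazole.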

In assay [13] the target is Cytochrome P450 2D6 (Homo sapiens) (UniProt P10635). Kind of assay: qHTS Assay for Inhibitors and Substrates of Cytochrome P450 2D6 (AID 891; active means well fitted curve in the direction sought with a large enough effect; an effect the other way counts as inactive or inconclusive; further: nearly all actives have a fitted effect of over 60% in size; further: potency means the concentration at half of the fitted maximal effect). Conditions: recombinant CYP2D6, luciferin-ME EGE luminescence; series mostly up to 11.4 µM. In outline: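 Human CYP2D6 (5 nM) with 30 uM Luciferin-ME EGE (at Km) in 100 mM KPO4, compound preincubated 10 min, then NADPH regeneration system for 60 min at room temperature. Luciferin read by luminescence; normalized to 1.43 uM quinidine.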
Sequence of Cytochrome P450 2D6 (Homo sapiens) (P10635 whole entry, looked up): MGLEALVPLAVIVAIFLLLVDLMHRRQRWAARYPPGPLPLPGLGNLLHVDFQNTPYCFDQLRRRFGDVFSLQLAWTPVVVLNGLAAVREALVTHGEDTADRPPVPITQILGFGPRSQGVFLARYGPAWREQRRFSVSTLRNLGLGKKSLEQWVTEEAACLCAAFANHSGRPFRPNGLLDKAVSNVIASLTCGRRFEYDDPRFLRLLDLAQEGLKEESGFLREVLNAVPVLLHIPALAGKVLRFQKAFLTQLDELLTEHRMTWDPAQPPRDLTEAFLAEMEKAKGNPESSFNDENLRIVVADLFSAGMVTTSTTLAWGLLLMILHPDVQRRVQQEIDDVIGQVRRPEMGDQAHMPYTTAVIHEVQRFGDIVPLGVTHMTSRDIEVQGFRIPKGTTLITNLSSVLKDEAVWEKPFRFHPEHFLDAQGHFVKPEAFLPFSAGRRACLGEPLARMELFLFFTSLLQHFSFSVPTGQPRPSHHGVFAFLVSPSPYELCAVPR

Sequence of Cytochrome P450 2C19 (Homo sapiens) (P33261 whole entry, looked up): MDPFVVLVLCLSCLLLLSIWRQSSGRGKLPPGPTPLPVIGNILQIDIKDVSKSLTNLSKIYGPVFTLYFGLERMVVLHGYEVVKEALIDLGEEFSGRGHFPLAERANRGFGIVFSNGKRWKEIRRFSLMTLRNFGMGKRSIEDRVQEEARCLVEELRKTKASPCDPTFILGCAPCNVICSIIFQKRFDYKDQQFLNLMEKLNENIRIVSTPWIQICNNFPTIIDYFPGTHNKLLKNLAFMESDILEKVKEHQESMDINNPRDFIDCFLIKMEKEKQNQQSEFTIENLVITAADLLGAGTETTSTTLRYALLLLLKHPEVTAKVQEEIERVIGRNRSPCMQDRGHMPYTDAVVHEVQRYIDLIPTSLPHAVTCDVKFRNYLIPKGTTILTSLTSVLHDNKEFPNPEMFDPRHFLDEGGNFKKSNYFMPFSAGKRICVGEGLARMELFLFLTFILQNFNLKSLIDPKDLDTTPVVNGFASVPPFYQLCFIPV
Sequence of Lysosomal acid glucosylceramidase (Homo sapiens) (P04062 whole entry, looked up): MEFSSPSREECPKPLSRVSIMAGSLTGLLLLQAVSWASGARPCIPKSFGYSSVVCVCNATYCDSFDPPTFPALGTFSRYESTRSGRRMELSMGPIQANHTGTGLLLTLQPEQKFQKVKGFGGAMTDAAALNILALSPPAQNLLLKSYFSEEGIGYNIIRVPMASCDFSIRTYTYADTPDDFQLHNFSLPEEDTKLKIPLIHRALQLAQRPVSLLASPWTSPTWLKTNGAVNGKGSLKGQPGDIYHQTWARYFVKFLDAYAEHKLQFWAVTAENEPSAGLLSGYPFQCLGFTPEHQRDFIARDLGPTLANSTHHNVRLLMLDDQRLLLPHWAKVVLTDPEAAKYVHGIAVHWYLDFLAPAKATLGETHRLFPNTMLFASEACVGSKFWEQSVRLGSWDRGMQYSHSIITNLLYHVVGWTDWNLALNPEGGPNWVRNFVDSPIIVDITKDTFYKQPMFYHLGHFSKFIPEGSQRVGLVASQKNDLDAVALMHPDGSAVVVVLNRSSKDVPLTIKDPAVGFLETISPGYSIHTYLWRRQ
Sequence of Glucocorticoid receptor (Homo sapiens) (P04150 whole entry, looked up, the tested form may be a part): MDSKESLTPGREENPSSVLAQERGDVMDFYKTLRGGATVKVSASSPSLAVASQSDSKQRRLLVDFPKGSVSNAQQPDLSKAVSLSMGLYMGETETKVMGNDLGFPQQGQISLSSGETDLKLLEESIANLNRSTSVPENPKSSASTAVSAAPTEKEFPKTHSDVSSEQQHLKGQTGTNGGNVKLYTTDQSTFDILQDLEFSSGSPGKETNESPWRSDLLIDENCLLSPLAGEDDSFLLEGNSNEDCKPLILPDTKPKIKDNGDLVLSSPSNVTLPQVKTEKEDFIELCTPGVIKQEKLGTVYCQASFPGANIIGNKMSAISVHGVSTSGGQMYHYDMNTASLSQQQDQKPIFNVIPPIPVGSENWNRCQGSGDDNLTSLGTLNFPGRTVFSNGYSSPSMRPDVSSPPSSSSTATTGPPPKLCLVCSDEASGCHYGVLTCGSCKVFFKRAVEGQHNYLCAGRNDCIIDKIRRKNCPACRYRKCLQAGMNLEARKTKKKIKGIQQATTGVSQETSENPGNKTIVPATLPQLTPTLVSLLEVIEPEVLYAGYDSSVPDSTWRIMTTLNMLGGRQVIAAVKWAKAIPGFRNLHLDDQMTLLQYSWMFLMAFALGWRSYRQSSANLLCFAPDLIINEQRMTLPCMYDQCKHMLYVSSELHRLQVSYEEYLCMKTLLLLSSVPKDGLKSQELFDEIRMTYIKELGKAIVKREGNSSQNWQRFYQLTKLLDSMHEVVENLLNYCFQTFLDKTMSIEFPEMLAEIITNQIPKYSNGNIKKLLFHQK
Sequence of 3',5'-cyclic-AMP phosphodiesterase 4B (Homo sapiens) (Q07343 whole entry, looked up): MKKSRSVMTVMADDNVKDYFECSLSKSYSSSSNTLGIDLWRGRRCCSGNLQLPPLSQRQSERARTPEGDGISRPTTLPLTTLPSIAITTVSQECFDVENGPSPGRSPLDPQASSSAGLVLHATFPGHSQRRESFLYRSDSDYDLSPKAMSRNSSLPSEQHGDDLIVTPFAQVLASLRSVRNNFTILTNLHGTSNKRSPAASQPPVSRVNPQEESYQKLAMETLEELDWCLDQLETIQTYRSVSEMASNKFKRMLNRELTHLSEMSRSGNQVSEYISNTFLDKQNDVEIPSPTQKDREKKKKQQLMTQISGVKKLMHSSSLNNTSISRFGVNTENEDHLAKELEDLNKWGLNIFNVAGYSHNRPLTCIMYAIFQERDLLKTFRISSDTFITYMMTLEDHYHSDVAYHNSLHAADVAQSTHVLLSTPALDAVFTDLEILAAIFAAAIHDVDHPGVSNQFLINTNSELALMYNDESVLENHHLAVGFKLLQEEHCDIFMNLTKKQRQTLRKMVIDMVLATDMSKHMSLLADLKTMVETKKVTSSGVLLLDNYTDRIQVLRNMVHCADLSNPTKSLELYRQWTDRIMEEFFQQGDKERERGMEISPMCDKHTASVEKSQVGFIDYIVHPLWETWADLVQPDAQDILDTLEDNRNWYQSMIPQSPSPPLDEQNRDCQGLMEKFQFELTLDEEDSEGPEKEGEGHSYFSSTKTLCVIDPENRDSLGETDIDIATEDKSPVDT
Sequence of Cytochrome P450 1A2 (Homo sapiens) (P05177 whole entry, looked up): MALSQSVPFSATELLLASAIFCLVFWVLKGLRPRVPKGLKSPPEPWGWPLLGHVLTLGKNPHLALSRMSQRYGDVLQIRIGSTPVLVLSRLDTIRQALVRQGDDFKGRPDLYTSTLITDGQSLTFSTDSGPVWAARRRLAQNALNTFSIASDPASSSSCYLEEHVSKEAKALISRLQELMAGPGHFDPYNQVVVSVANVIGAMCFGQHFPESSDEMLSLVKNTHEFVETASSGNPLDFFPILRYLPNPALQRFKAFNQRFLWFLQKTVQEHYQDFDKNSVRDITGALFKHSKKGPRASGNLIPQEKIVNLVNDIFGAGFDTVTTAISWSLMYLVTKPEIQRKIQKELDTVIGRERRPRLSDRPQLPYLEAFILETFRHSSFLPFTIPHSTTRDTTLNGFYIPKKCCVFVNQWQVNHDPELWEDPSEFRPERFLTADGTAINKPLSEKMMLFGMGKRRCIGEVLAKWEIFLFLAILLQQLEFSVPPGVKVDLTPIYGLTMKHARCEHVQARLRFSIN
Sequence of Cytochrome P450 3A4 (Homo sapiens) (P08684 whole entry, looked up): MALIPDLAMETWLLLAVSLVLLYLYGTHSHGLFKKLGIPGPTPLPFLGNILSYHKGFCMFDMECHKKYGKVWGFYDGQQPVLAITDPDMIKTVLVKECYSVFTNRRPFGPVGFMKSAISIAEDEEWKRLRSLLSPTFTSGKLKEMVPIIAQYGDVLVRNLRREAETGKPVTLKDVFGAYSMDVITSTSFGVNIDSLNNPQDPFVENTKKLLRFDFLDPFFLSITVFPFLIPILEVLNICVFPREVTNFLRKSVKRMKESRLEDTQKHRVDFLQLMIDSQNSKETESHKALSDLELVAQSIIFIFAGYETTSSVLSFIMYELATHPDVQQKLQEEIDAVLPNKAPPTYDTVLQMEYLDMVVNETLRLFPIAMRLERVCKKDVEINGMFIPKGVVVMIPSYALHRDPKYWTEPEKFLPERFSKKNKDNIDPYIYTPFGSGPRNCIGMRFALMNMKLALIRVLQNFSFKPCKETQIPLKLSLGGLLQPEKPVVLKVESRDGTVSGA

Regarding `CCOC(=O)C1=C(C)NC(=O)N[C@@H]1c1coc2cc(C)cc(C)c2c1=O`, the Potency in [1] is greater than 11.4 µM; in assay [3], 2.51 µM (active); in assay [6], greater than 46 µM; in [7], greater than 9.22 µM. The activity change, negative = inhibition in [2] was -13.4%; in assay [4], 17.5%. In addition, the activity, negative = inhibition in assay [5] was -5.6%. Further, the Potency entry in [8], in assay [9] and in assay [10] was “inactive” in each case. In addition, the activation in [11] was 23.8%.

`N/C(CC(=O)Nc1cc(C(F)(F)F)ccc1Cl)=N\O`: the Potency is greater than 11.4 µM in assay [1], 1.58 µM (active) in assay [3], greater than 46 µM in [6] and greater than 9.22 µM in assay [7]. In addition, the results for the activity change, negative = inhibition in assay [2] and in assay [4] were -3.52% and 11.5%, respectively. Besides, the activity, negative = inhibition in assay [5] was -1.63%. Besides, the Potency result in assay [8], in [9], in [10] and in assay [12] was “inactive” each time.

As to `O=c1cnc2cnc(Oc3ccccc3)nc2n1Cc1ccc(F)cc1`, the Potency is greater than 11.4 µM in assay [1]; 15.8 µM (active) in assay [3]; greater than 9.22 µM in [6]; greater than 46 µM in assay [7]; 2.51 µM (active) in assay [12]. For the same compound, the activity change, negative = inhibition in assay [2] was -8.79%; in assay [4], -4.49%. Further, the activity, negative = inhibition in assay [5] was 18.8%. The Potency entry in assay [8], in assay [9] and in assay [10] was “inactive” throughout.

In the case of `Cc1ccc([C@@H](O)c2cnc(C)n2Cc2ccccc2)cc1`, the Potency in assay [1] was greater than 11.4 µM; in [6] it was greater than 46 µM; in assay [7], greater than 9.22 µM; in [13], 0.631 µM (active); in assay [12] it was 1.26 µM (active). The activity change, negative = inhibition was -7.71% in [2] and -10.9% in assay [4]. The Potency result in assay [3], in [8], in assay [9] and in [10] was “inactive” throughout. Besides, the activity, negative = inhibition in [5] is -4.84%.

Consider `O=C(O)c1nn(-c2ccccc2-c2n[nH]c(=O)[nH]c2=O)c(=O)[nH]c1=O`, for which the Potency in assay [1] was greater than 11.4 µM; in assay [6] it was greater than 46 µM; in assay [7], greater than 9.22 µM. The activity change, negative = inhibition is 1.66% in assay [2] and 18.8% in [4]. Besides, the Potency result in assay [3], in assay [8], in [9] and in assay [13] was “inactive” each time. In addition, in assay [5], the activity, negative = inhibition is 6.32%.

On to `Br/C(=N\Nc1nn[nH]n1)c1ccncc1`, for which the Potency in assay [1] is greater than 11.4 µM; in assay [6] it was greater than 46 µM; in [7], greater than 9.22 µM. In addition, the activity change, negative = inhibition in assay [2] is 9.43%; in assay [4], 24.2%. Moreover, the Potency result in [3], in assay [8], in assay [9] and in assay [13] was “inactive” each time. For the same compound, the activity, negative = inhibition in assay [5] is 1.9%.

With `O=C(O)c1ccc(Oc2nc3ccccc3s2)cc1`, the Potency was greater than 11.4 µM in assay [1]; 3.16 µM (active) in assay [3]; greater than 46 µM in [6]; greater than 9.22 µM in [7]; 3.98 µM (active) in [12]. The activity change, negative = inhibition in assay [2] was -5.86%; in [4], 11.2%. Moreover, the activity, negative = inhibition in assay [5] is 5.77%. The Potency result in [8], in assay [9] and in [10] was “inactive” each time.

Turning to `Cc1cc(C(C)(C)C)c(OCCCN2CCOCC2)c(C(C)(C)C)c1`, the Potency in assay [1] was greater than 11.4 µM; in [6], greater than 46 µM; in assay [7], greater than 9.22 µM; in assay [13], 2 µM (active). Also, the figures for the activity change, negative = inhibition in assay [2], in [3] and in assay [4] were 3.87%, -17.7% [at 2.29 µM] and -12.7%, respectively. For the same compound, in assay [5], the activity, negative = inhibition was 0.456%. Further, the Potency entry in [8], in assay [9] and in [10] was “inactive” in each case. Moreover, in assay [11], the activation is 1.57%.

As to `C[C@H](C(=O)c1ccccc1)[C@@H](c1ccccc1)N1CCOCC1`, the Potency in [1] is greater than 11.4 µM; in [6], greater than 46 µM; in assay [7] it was greater than 9.22 µM; in [12], 1.58 µM (active). In addition, the results for the activity change, negative = inhibition in [2] and in [4] were -4.08% and 5.21%, respectively. Besides, the Potency entry in assay [3], in assay [8], in [9] and in assay [10] was “inactive” throughout. Moreover, the activity, negative = inhibition in assay [5] was 8.2%.

Take `c1ccc2c(CN3CCN(Cc4c[nH]c5ccccc45)CC3)c[nH]c2c1`: the Potency is greater than 11.4 µM in [1], greater than 46 µM in assay [6], greater than 9.22 µM in assay [7] and 2.51 µM (active) in assay [13]. Besides, the activity change, negative = inhibition was -5.4% in assay [2], -18.1% [at 2.29 µM] in assay [3] and 5.24% in assay [4]. Besides, the activity, negative = inhibition in [5] is 5.49%. The Potency result in assay [8] and in assay [9] was “inactive” in each case.

Take `Nc1nc(SCc2ccccc2)c2ncn(Cc3ccccc3)c2n1`: the Potency in assay [1] was greater than 11.4 µM; in assay [3], 0.251 µM (active); in [6], greater than 46 µM; in assay [7], greater than 9.22 µM; in [12], 2.51 µM (active). Also, the values for the activity change, negative = inhibition in assay [2] and in [4] were -24.3% and 9.29%, respectively. Further, the activity, negative = inhibition in assay [5] is -3.2%. Moreover, the Potency result in assay [8], in [9] and in assay [10] was “inactive” throughout.

Turning to `C(/C=C\c1ccccc1)=Nc1ccc2c(c1)Cc1ccccc1-2`, the Potency in assay [1] was greater than 11.4 µM; in [3], 0.398 µM (active); in assay [6], greater than 46 µM; in assay [7], greater than 9.22 µM; in assay [12], 3.98 µM (active). Besides, the figures for the activity change, negative = inhibition in assay [2] and in [4] were -2.87% and -3.9%, respectively. In assay [5], the activity, negative = inhibition was 7.01%. In addition, the Potency entry in assay [8], in assay [9] and in assay [10] was “inactive” throughout.

Consider `O=C(O)[C@@H]1[C@@H](C(=O)O)[C@]23C[C@@]2(C(=O)O)[C@]2(C(=O)O)CCC3=C3CCCC312`, for which the Potency in [1] is greater than 11.4 µM; in assay [3], 2.51 µM (active); in assay [6], greater than 46 µM; in [7], greater than 9.22 µM. Also, the activity change, negative = inhibition in assay [2] was 10.3%; in [4], 0.691%. The activity, negative = inhibition in assay [5] is -2.48%. Besides, the Potency entry in [8], in [9] and in assay [13] was “inactive” in each case.

With `CN=C(N)/N=C(\N)Nc1cc2ccccc2c2ccccc12`, the Potency was greater than 11.4 µM in assay [1]; 0.251 µM (active) in assay [3]; greater than 46 µM in assay [6]; greater than 9.22 µM in assay [7]; 1.58 µM (active) in assay [13]. Moreover, the activity change, negative = inhibition was -3.61% in [2] and 27.5% in assay [4]. For the same compound, in assay [5], the activity, negative = inhibition is 12.7%. The Potency result in [8] and in assay [9] was “inactive” throughout.
